Inconclusive results are not listed. A call without a number means that no potency is given here. Active and inactive are the calls of the source. Unless noted, calls follow the shape of the full dose curve.
Test system: not listed separately
Assay: qHTS for Inhibitors of the Functional Ribonucleoprotein Complex (vRNP) of Lassa (LASV) Arenavirus: LASV Primary Screen - GLuc reporter signal (AID 1347082; calls by dose curve; tested in HEK293 reporter line; also: nearly all actives have a fitted effect of over 60% in size)
Details: LASV minigenome vRNP, Gaussia luciferase reporter; series mostly up to 57.5 µM

SMILES | Potency
COc1cc(N)c(Cl)cc1C(=O)NC1CCN(Cc2ccccc2)CC1 | inactive
COc1cc(O)c(C(=O)c2ccccc2)cc1S(=O)(=O)O | inactive
CCCS(=O)c1ccc2nc(NC(=O)OC)[nH]c2c1 (centres undefined) | inactive
O=C1N(c2ccccc2)c2ccccc2C1(Cc1ccncc1)Cc1ccncc1 | inactive
COc1ccc(OC(=O)N(CC(=O)O)Cc2ccc(OCCc3nc(-c4ccccc4)oc3C)cc2)cc1 | inactive
CCCSS/C(CCO)=C(\C)N(C=O)Cc1cnc(C)nc1N | inactive
O=c1[nH]c(=O)n([C@H]2C[C@H](O)[C@@H](CO)O2)cc1C(F)(F)F | inactive
Cc1c(C)n(CCN(C)C)c2ccc(C(=O)OCCN(C)C)cc12 | inactive
O=C(OCC(O)CO)c1ccccc1Nc1ccnc2cc(Cl)ccc12 (centres undefined) | inactive
COc1ccc(-c2nc3ccc(C4=NNC(=O)CC4C)cc3[nH]2)cc1 (centres undefined) | inactive
CN1CCC(Nc2ncc3ncnc(Nc4ccc(F)c(Cl)c4)c3n2)CC1 | inactive
CC[C@]12CCCN3CCc4c(n(c5ccccc45)C(=O)C1)[C@@H]32 | inactive
COC(=O)Nc1nc2ccc(S(=O)c3ccccc3)cc2[nH]1 (centres undefined) | inactive
CN1CCCC(n2nc(Cc3ccc(Cl)cc3)c3ccccc3c2=O)CC1 (centres undefined) | inactive
CN1CCN(CCC(=O)N2c3ccccc3Sc3ccc(C(F)(F)F)cc32)CC1 | inactive
Cc1ccc2nc(N)[nH]c(=O)c2c1Sc1ccncc1 | inactive
C#C[C@]1(O)CC[C@H]2[C@@H]3CCc4cc(O)ccc4[C@H]3CC[C@@]21C | inactive

Test system: not listed separately
Assay: qHTS for Inhibitors of the Functional Ribonucleoprotein Complex (vRNP) of Lassa (LASV) Arenavirus: Viability assay - alamar blue signal for LASV Primary Screen (AID 1347083; calls by dose curve; tested in HEK293 reporter line; also: nearly all actives have a fitted effect of over 80% in size; also: potency is read from the fitted curve at half-maximal effect)
Details: cell viability, alamar blue fluorescence (LASV minigenome counter-screen); series mostly up to 57.5 µM

SMILES | Potency
COc1cccc2c1C(=O)c1c(O)c3c(c(O)c1C2=O)C[C@@](O)(C(C)=O)C[C@@H]3O[C@H]1C[C@H](N)[C@H](O)[C@H](C)O1 | 0.891 µM (active)
O[C@@H](COc1cccc2ncccc12)CN1CCN(C2c3ccccc3[C@@H]3[C@H](c4ccccc42)C3(F)F)CC1 (some centres undefined) | 12.2 µM (active)
CC(C)n1nc(-c2cc3cc(O)ccc3[nH]2)c2c(N)ncnc21 | 1.78 µM (active)
Clc1ccccc1C(c1ccccc1)(c1ccccc1)n1ccnc1 | inactive
CCCCCN=C(N)N/N=C/c1c[nH]c2ccc(OC)cc12 | inactive
O=C1[C@H]2CCCC[C@H]2C(=O)N1CCCCN1CCN(c2nsc3ccccc23)CC1 | inactive
CCCCCCCCCCCCCCCC[n+]1ccccc1 | 15.8 µM (active)
CCOC(=O)N1CCC(n2c(=O)[nH]c3cc(Cl)ccc32)CC1 | inactive

Test system: not listed separately
Assay: qHTS for Inhibitors of the Functional Ribonucleoprotein Complex (vRNP) of Lymphocytic Choriomeningitis Arenaviruses (LCMV): Viability assay - alamar blue signal for LCMV Primary Screen (AID 1347085; calls by dose curve; tested in HEK293 reporter line; also: nearly all actives have a fitted effect of over 80% in size; also: potency is read from the fitted curve at half-maximal effect)
Details: alamar blue viability counter-screen, LCMV vRNP screen cells; series mostly up to 57.5 µM

SMILES | Potency
COc1cc(N)c(Cl)cc1C(=O)NC1CCN(Cc2ccccc2)CC1 | inactive
Nc1c2ccccc2nc2ccccc12 | 14.1 µM (active)
Oc1c(Cl)cc(Cl)c(Cl)c1Cc1c(O)c(Cl)cc(Cl)c1Cl | inactive
Cc1nc2ccccc2n1Cc1ccc(Cl)cc1 | inactive
COc1ccc(OC(=O)N(CC(=O)O)Cc2ccc(OCCc3nc(-c4ccccc4)oc3C)cc2)cc1 | inactive
COc1cccc2c1C(=O)c1c(O)c3c(c(O)c1C2=O)C[C@@](O)(C(C)=O)C[C@@H]3O[C@H]1C[C@H](N)[C@H](O)[C@H](C)O1 | 0.355 µM (active)
CC(=O)SC[C@@H](Cc1ccccc1)C(=O)NCC(=O)OCc1ccccc1 | inactive
O=c1[nH]c(=O)n([C@H]2C[C@H](O)[C@@H](CO)O2)cc1C(F)(F)F | 15.8 µM (active)
COC(=O)c1nc(Cl)c(Cl)nc1N | inactive
O=C(Nc1ccc(Cl)cc1)Nc1ccc(Cl)c(C(F)(F)F)c1 | 14.1 µM (active)
CN1CCC(Nc2ncc3ncnc(Nc4ccc(F)c(Cl)c4)c3n2)CC1 | inactive
Clc1ccccc1C(c1ccccc1)(c1ccccc1)n1ccnc1 | inactive
O=C1[C@H]2CCCC[C@H]2C(=O)N1CCCCN1CCN(c2nsc3ccccc23)CC1 | inactive
CC[N+](CC)(CC)CCOc1ccc(/C=C/c2ccccc2)cc1 | inactive
CO[C@@H]1[C@@H](OC)[C@H](C)[C@@](O)(CC(=O)O)O[C@H]1[C@H](C)[C@H]1O[C@@]2(CC[C@@](C)([C@H]3CC[C@@](C)([C@@H]4O[C@@H]([C@H]5O[C@](C)(O)[C@H](C)C[C@@H]5C)C[C@@H]4OC4C[C@H](OC)[C@@H](OC)[C@H](C)O4)O3)O2)C[C@H](O)[C@H]1C (some centres undefined) | 2 µM (active)
O=C(O)c1ccc(OCCCOc2ccc(C(=O)O)cc2)cc1 | inactive
CCOC(=O)N1CCC(n2c(=O)[nH]c3cc(Cl)ccc32)CC1 | inactive

Target: Nucleoprotein (Lymphocytic choriomeningitis virus (strain Armstrong)) (UniProt P09992)
Assay: qHTS for Inhibitors of the Functional Ribonucleoprotein Complex (vRNP) of Lymphocytic Choriomeningitis Arenaviruses (LCMV): LCMV Primary Screen - GLuc reporter signal (AID 1347086); also: nearly all actives have a fitted effect of over 70% in size; also: potency is read from the fitted curve at half-maximal effect
Details: LCMV minigenome vRNP cell assay, Gaussia luciferase reporter; series mostly up to 57.5 µM

Chain of Nucleoprotein (Lymphocytic choriomeningitis virus (strain Armstrong)) (P09992 whole entry, looked up): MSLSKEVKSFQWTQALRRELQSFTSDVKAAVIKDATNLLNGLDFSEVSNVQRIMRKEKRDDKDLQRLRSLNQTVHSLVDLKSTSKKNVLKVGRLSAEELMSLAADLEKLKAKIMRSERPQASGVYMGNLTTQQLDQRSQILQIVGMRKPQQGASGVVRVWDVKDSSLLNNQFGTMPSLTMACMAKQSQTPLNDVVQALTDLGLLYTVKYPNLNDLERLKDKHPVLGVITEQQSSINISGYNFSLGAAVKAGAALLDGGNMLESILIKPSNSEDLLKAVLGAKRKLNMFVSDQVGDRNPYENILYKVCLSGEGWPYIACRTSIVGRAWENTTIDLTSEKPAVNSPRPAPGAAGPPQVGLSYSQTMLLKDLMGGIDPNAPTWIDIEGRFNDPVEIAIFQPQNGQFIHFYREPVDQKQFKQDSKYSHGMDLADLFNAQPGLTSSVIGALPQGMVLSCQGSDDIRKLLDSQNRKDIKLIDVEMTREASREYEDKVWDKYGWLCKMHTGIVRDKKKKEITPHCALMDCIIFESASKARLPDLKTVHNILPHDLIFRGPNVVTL

SMILES | Potency
COc1cc(N)c(Cl)cc1C(=O)NC1CCN(Cc2ccccc2)CC1 | inactive
COc1cc(O)c(C(=O)c2ccccc2)cc1S(=O)(=O)O | inactive
CCCS(=O)c1ccc2nc(NC(=O)OC)[nH]c2c1 (centres undefined) | inactive
Cc1cc2nc3ccc(=[N+](C)C)cc-3sc2cc1N | 6.31 µM (active)
O=C1N(c2ccccc2)c2ccccc2C1(Cc1ccncc1)Cc1ccncc1 | inactive
COc1ccc(OC(=O)N(CC(=O)O)Cc2ccc(OCCc3nc(-c4ccccc4)oc3C)cc2)cc1 | inactive
CCCSS/C(CCO)=C(\C)N(C=O)Cc1cnc(C)nc1N | inactive
CC(=O)SC[C@@H](Cc1ccccc1)C(=O)NCC(=O)OCc1ccccc1 | inactive
O=c1[nH]c(=O)n([C@H]2C[C@H](O)[C@@H](CO)O2)cc1C(F)(F)F | inactive
Cc1c(C)n(CCN(C)C)c2ccc(C(=O)OCCN(C)C)cc12 | inactive
O=C(OCC(O)CO)c1ccccc1Nc1ccnc2cc(Cl)ccc12 (centres undefined) | inactive
Cc1cc(C2CCCCC2)n(O)c(=O)c1 | inactive
COc1ccc(-c2nc3ccc(C4=NNC(=O)CC4C)cc3[nH]2)cc1 (centres undefined) | inactive
CC(C)n1nc(-c2cc3cc(O)ccc3[nH]2)c2c(N)ncnc21 | 1.78 µM (active)
CN1CCC(Nc2ncc3ncnc(Nc4ccc(F)c(Cl)c4)c3n2)CC1 | inactive
CC[C@]12CCCN3CCc4c(n(c5ccccc45)C(=O)C1)[C@@H]32 | 7.08 µM (active)
Clc1ccccc1C(c1ccccc1)(c1ccccc1)n1ccnc1 | inactive
O=C1[C@H]2CCCC[C@H]2C(=O)N1CCCCN1CCN(c2nsc3ccccc23)CC1 | inactive
CC[N+](CC)(CC)CCOc1ccc(/C=C/c2ccccc2)cc1 | inactive
COC(=O)Nc1nc2ccc(S(=O)c3ccccc3)cc2[nH]1 (centres undefined) | inactive
CN1CCCC(n2nc(Cc3ccc(Cl)cc3)c3ccccc3c2=O)CC1 (centres undefined) | inactive
CO[C@@H]1[C@@H](OC)[C@H](C)[C@@](O)(CC(=O)O)O[C@H]1[C@H](C)[C@H]1O[C@@]2(CC[C@@](C)([C@H]3CC[C@@](C)([C@@H]4O[C@@H]([C@H]5O[C@](C)(O)[C@H](C)C[C@@H]5C)C[C@@H]4OC4C[C@H](OC)[C@@H](OC)[C@H](C)O4)O3)O2)C[C@H](O)[C@H]1C (some centres undefined) | 0.562 µM (active)
O=C(O)c1ccc(OCCCOc2ccc(C(=O)O)cc2)cc1 | inactive
C[C@@H]1C[C@H]2[C@@H]3CCC4=CC(=O)C=C[C@]4(C)[C@@]3(Cl)[C@@H](O)C[C@]2(C)[C@@]1(OC(=O)c1ccco1)C(=O)CCl | inactive
CN1CCN(CCC(=O)N2c3ccccc3Sc3ccc(C(F)(F)F)cc32)CC1 | inactive
Cc1ccc2nc(N)[nH]c(=O)c2c1Sc1ccncc1 | inactive
C#C[C@]1(O)CC[C@H]2[C@@H]3CCc4cc(O)ccc4[C@H]3CC[C@@]21C | inactive
